Measured values taken from the supplement of paper PMC8975748.
Counter-ions that a name gives are not always drawn. ± gives the standard deviation of the averaged measurements.

How the values were obtained:
[1] = test system: Saccharomyces cerevisiae BY4741 SeMeCo community; test: mean cell size (pixel area) (pixels); higher = larger cells; conditions: 10 µM; 24 h; SM minimal medium
How it was run: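 A fluorescent Saccharomyces cerevisiae BY4741 community carrying four plasmids was used, with each plasmid complementing one auxotrophy and bearing a fluorescent marker. An overnight preculture at OD600 = 1.0 was diluted to OD600 = 0.3, and 70 µl went into 384-well plates acoustically predosed with drug (final 10 µM) in SM medium for 24 h. After paraformaldehyde fixation, cells were imaged by automated confocal microscopy and analysed in Harmony, giving the mean cell pixel area per well. Each value is the average of 3 replicates. Same SeMeCo high-content imaging drug screen: Selleck FDA-approved drugs at 10 µM, 24 h in SM medium, 384-well plates, 3 replicates.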

[2] = test system: Saccharomyces cerevisiae BY4741 SeMeCo community; test: z-score of prototroph abundance vs DMSO median; higher = larger share of this subpopulation than in DMSO controls; conditions: 10 µM; 24 h; SM minimal medium; subpopulation (auxotrophy): Prototroph
How it was run: (§1)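 Scoring was based on each subpopulation's abundance, expressed as a z-score against the vehicle-well median. A Saccharomyces cerevisiae BY4741 community with four plasmids, each restoring one auxotrophy and encoding a distinct fluorescent protein, was pre-grown overnight to OD600 1.0, diluted to 0.3, and added at 70 µl to 384-well plates acoustically predosed with library drugs (10 µM final). It then grew 24 h in minimal SM medium before paraformaldehyde fixation and automated confocal microscopy, with single-auxotroph fluorescent strains setting thresholds and autofluorescence correction.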

[3] = test system: Saccharomyces cerevisiae BY4741 SeMeCo community; test: z-score of subpopulation abundance vs DMSO median, subpopulation auxotrophic for M; higher = larger share of this subpopulation than in DMSO controls; conditions: 10 µM; 24 h; SM minimal medium; subpopulation (auxotrophy): M
How it was run: as §1

[4] = test system: Saccharomyces cerevisiae BY4741 SeMeCo community; test: z-score of subpopulation abundance vs DMSO median, subpopulation auxotrophic for L; higher = larger share of this subpopulation than in DMSO controls; conditions: 10 µM; 24 h; SM minimal medium; subpopulation (auxotrophy): L
How it was run: as §1

[5] = test system: Saccharomyces cerevisiae BY4741 SeMeCo community; test: z-score of subpopulation abundance vs DMSO median, subpopulation auxotrophic for H; higher = larger share of this subpopulation than in DMSO controls; conditions: 10 µM; 24 h; SM minimal medium; subpopulation (auxotrophy): H
How it was run: as §1

[6] = test system: Saccharomyces cerevisiae BY4741 SeMeCo community; test: z-score of subpopulation abundance vs DMSO median, subpopulation auxotrophic for LU; higher = larger share of this subpopulation than in DMSO controls; conditions: 10 µM; 24 h; SM minimal medium; subpopulation (auxotrophy): LU
How it was run: as §1

[7] = test system: Saccharomyces cerevisiae BY4741 SeMeCo community; test: z-score of subpopulation abundance vs DMSO median, subpopulation auxotrophic for LM; higher = larger share of this subpopulation than in DMSO controls; conditions: 10 µM; 24 h; SM minimal medium; subpopulation (auxotrophy): LM
How it was run: as §1

[8] = test system: Saccharomyces cerevisiae BY4741 SeMeCo community; test: z-score of subpopulation abundance vs DMSO median, subpopulation auxotrophic for HM; higher = larger share of this subpopulation than in DMSO controls; conditions: 10 µM; 24 h; SM minimal medium; subpopulation (auxotrophy): HM
How it was run: as §1

[9] = test system: Saccharomyces cerevisiae BY4741 SeMeCo community; test: z-score of subpopulation abundance vs DMSO median, subpopulation auxotrophic for UM; higher = larger share of this subpopulation than in DMSO controls; conditions: 10 µM; 24 h; SM minimal medium; subpopulation (auxotrophy): UM
How it was run: as §1

[10] = test system: Saccharomyces cerevisiae BY4741 SeMeCo community; test: z-score of subpopulation abundance vs DMSO median, subpopulation auxotrophic for HL; higher = larger share of this subpopulation than in DMSO controls; conditions: 10 µM; 24 h; SM minimal medium; subpopulation (auxotrophy): HL
How it was run: as §1

[11] = test system: Saccharomyces cerevisiae BY4741 SeMeCo community; test: z-score of subpopulation abundance vs DMSO median, subpopulation auxotrophic for HLU; higher = larger share of this subpopulation than in DMSO controls; conditions: 10 µM; 24 h; SM minimal medium; subpopulation (auxotrophy): HLU
How it was run: as §1

[12] = test system: Saccharomyces cerevisiae BY4741 SeMeCo community; test: z-score of subpopulation abundance vs DMSO median, subpopulation auxotrophic for HLM; higher = larger share of this subpopulation than in DMSO controls; conditions: 10 µM; 24 h; SM minimal medium; subpopulation (auxotrophy): HLM
How it was run: as §1

[13] = test system: Saccharomyces cerevisiae BY4741 SeMeCo community; test: z-score of subpopulation abundance vs DMSO median, subpopulation auxotrophic for HUM; higher = larger share of this subpopulation than in DMSO controls; conditions: 10 µM; 24 h; SM minimal medium; subpopulation (auxotrophy): HUM
How it was run: as §1

[14] = test system: Saccharomyces cerevisiae BY4741 SeMeCo community; test: z-score of subpopulation abundance vs DMSO median, subpopulation auxotrophic for LUM; higher = larger share of this subpopulation than in DMSO controls; conditions: 10 µM; 24 h; SM minimal medium; subpopulation (auxotrophy): LUM
How it was run: as §1

[15] = test system: Saccharomyces cerevisiae BY4741 SeMeCo community; test: z-score of subpopulation abundance vs DMSO median, subpopulation auxotrophic for HLUM; higher = larger share of this subpopulation than in DMSO controls; conditions: 10 µM; 24 h; SM minimal medium; subpopulation (auxotrophy): HLUM
How it was run: as §1

[16] = test system: Saccharomyces cerevisiae BY4741 SeMeCo community; test: z-score of subpopulation abundance vs DMSO median, subpopulation auxotrophic for U; higher = larger share of this subpopulation than in DMSO controls; conditions: 10 µM; 24 h; SM minimal medium; subpopulation (auxotrophy): U
How it was run: as §1

[17] = test system: Saccharomyces cerevisiae BY4741 SeMeCo community; test: z-score of subpopulation abundance vs DMSO median, subpopulation auxotrophic for HU; higher = larger share of this subpopulation than in DMSO controls; conditions: 10 µM; 24 h; SM minimal medium; subpopulation (auxotrophy): HU
How it was run: as §1

SMILES | mean cell size [1] | z-score of prototroph abundance [2] | z-score of subpopulation abundance [3] | z-score of subpopulation abundance [4] | z-score of subpopulation abundance [5] | z-score of subpopulation abundance [6] | z-score of subpopulation abundance [7] | z-score of subpopulation abundance [8] | z-score of subpopulation abundance [9] | z-score of subpopulation abundance [10] | z-score of subpopulation abundance [11] | z-score of subpopulation abundance [12] | z-score of subpopulation abundance [13] | z-score of subpopulation abundance [14] | z-score of subpopulation abundance [15] | z-score of subpopulation abundance [16] | z-score of subpopulation abundance [17]
CO/N=C(\C(=O)N[C@@H]1C(=O)N2C(C(=O)O)=C(Cn3ccc(=N)n3CCO)CS[C@H]12)c1csc(N)n1 [Cefoselis Sulfate] | 12.3 ± 0.24 | 0.34 | 1.45 | -1.67 | -1.31 | -0.98 | -0.08 | -0.32 | 0.03 | -1.68 | -0.33 | -1.24 | 0.02 | -0.44 | -0.64 | – | –
COc1ccnc(C[S+]([O-])c2nc3cc(OC(F)F)ccc3[nH]2)c1OC (centres undefined) [Pantoprazole sodium] | 12.5 ± 0.28 | -0.43 | 0.43 | -0.4 | 0.86 | -0.65 | 0 | 0.29 | 0.55 | -0.43 | -0.16 | -0.85 | 0.3 | 0 | – | -0.3 | 0.06
Cc1ccc(Sc2ccccc2N2CCNCC2)c(C)c1 [Vortioxetine] | 12.18 ± 0.097 | – | 0.08 | -0.09 | -0.14 | -0.19 | -0.16 | -0.01 | 0.26 | – | 0.51 | 0.2 | 0.6 | -0.16 | -0.06 | -0.12 | –
CCCNC(C)C(=O)Nc1ccccc1C (centres undefined) [Prilocaine] | 12.51 ± 0.059 | -0.27 | -0.72 | 1 | 0.48 | 0.36 | -0.18 | 0.09 | -0.84 | – | 0.3 | 0.16 | -0.22 | 0.36 | 0.52 | – | –
CN1[C@@H]2CC[C@H]1C[C@@H](OC(c1ccccc1)c1ccccc1)C2 [Benztropine mesylate] | 12.38 ± 0.057 | 1.01 | -0.66 | 0.17 | – | -0.21 | 0.22 | -0.56 | -0.32 | 0.19 | -0.48 | -0.44 | -0.47 | -0.36 | -0.38 | – | –
OB1OCc2cc(F)ccc21 [Tavaborole (AN-2690)] | 14 ± 0.24 | -16.4 | 1 | 0.22 | 14.2 | 4.22 | 6.17 | 27.5 | 7.1 | 17.6 | 23.2 | 98 | 16.9 | 16.4 | 47.7 | -3.62 | –
CS(=O)(=O)c1ccc(C2=C(c3ccccc3)C(=O)OC2)cc1 [Rofecoxib] | 12.3 ± 0.16 | -0.48 | 0.64 | 1.07 | 0.29 | 0.3 | 1.55 | 1.11 | 0.95 | 0.69 | 1.31 | 1.01 | 0.77 | 1.28 | 0.43 | -0.52 | –
OCCN1CCN(CCCN2c3ccccc3Sc3ccc(Cl)cc32)CC1 [Perphenazine] | 12.3 ± 0.2 | -0.28 | -0.42 | -0.47 | 0.04 | 0.15 | -0.01 | 0.07 | 0.06 | – | 0.1 | 0 | 0.73 | 0.66 | -0.22 | 0.29 | –
CCCCN1CCCCC1C(=O)Nc1c(C)cccc1C (centres undefined) [Bupivacaine HCl] | 12.48 ± 0.1 | 0.23 | 0.05 | -0.57 | 0.67 | -0.05 | -0.93 | 0.01 | 0.27 | -0.36 | -0.41 | 0.32 | -0.41 | -0.72 | – | 0.36 | -0.26
NC(=O)OCC(COC(N)=O)c1ccccc1 [Felbamate] | 12.33 ± 0.12 | 1.19 | -0.21 | -0.15 | -0.6 | -0.71 | -1.27 | -1.32 | -0.58 | -0.42 | -1.23 | -1.16 | -0.71 | -0.77 | -0.68 | -0.1 | –
C#C[C@]1(O)CC[C@H]2[C@@H]3CCC4=CC(=O)CC[C@@H]4[C@H]3CC[C@@]21CC [Levonorgestrel] | 12.4 ± 0.16 | 0.69 | -0.18 | -0.24 | -0.72 | -0.04 | -0.89 | -0.99 | -0.13 | -0.95 | 0.05 | -0.96 | -0.08 | -0.68 | – | 0.3 | -0.13
C=CC[C@@H]1/C=C(\C)C[C@H](C)C[C@H](OC)[C@H]2O[C@@](O)(C(=O)C(=O)N3CCCC[C@H]3C(=O)O[C@H](/C(C)=C/[C@@H]3CC[C@@H](O)[C@H](OC)C3)[C@H](C)[C@@H](O)CC1=O)[C@H](C)C[C@@H]2OC [Tacrolimus (FK506)] | 12.02 ± 0.1 | -1.63 | 2.07 | 0.71 | 1.87 | -1.01 | 0.93 | 1.61 | 1.02 | 1.89 | 1.27 | 1.8 | 1.84 | 1.93 | 2.77 | – | –
CC/C(=C(\c1ccccc1)c1ccc(OCCN(C)C)cc1)c1ccccc1 [Tamoxifen] | 11.75 ± 0.092 | -0.91 | 0.18 | 0.96 | – | 0.89 | 1.82 | 0.93 | 0.21 | 0.95 | 0.93 | 0.89 | 0.85 | 0.23 | 0.09 | -0.18 | –
CC(C)[C@H](N)C(=O)OCCOCn1cnc2c(=O)nc(N)[nH]c21 [Valaciclovir HCl] | 12.3 ± 0.16 | 0.5 | -0.55 | -0.06 | -0.62 | -0.13 | -0.74 | -0.81 | 0.08 | -0.27 | -0.75 | -0.27 | 0.37 | -0.29 | -0.14 | 0.12 | –
